Assay outcomes (PubChem)
A selection: hits, their analogues and other compounds. The true share with any hit is near 5.8%.
Gal4-VP16 FLuc – inhibits Gal4-VP16 luciferase reporter, ROR gamma counter-screen; 3.5% of 310,000 active; Drosophila S2 Gal4-VP16 UAS-luciferase, luminescence, 20 h; Potency, µM (highest dose often 53.6 µM), actives largely listed as inhibitors; AID 2546;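 also: Gal4-VP16 expression switched on by copper sulfate through the metallothionein promoter; nearly all actives have a fitted effect of over 50% in size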
TRPV1 ag – human TRPV1 agonism; Q8NER1; TRPV1-expressing cells, Fluo-8 calcium influx, agonist mode; activation, % at 8.33 µM; 0.19% of 320,000 active; in the data active = activation above about 80%; inconclusive = between about 30% and that limit
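Cells expressing TRPV1 were dye-loaded with Fluo-8 and read kinetically: 10 s baseline, 3 min after compound (agonist portion), then 2 min after EC20 capsaicin (allosteric enhancer portion). Calcium-bound dye fluorescence at 480/520 nm.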
uPA surface inh – blocks generation of uPA at the cell surface. cell surface uPA generation assay, qHTS. Potency, µM (highest dose often 38.3 µM), most hits filed as inhibitors. 0.31% of 330,000 active. AID 540303; active = well fitted inhibition curve with a large enough effect; inconclusive = small, poorly fitted or top-dose-only effect; inactive = no such curve, though single readings can be large or run the other way; tested in mouse RAW 264.7 cells; also: nearly all actives have a fitted effect of over 55% in size
TRPV1 PAM – enhances activation of the human vanilloid receptor TRPV1; Q8NER1; TRPV1-expressing cells, Fluo-8 calcium influx, capsaicin EC20 potentiation; potentiation, % at 8.33 µM; 0.02% of 320,000 active; AID 540277; in the data active = potentiation above about 80%; inconclusive = between about 30% and that limit
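TRPV1-expressing cells were cultured overnight at 35.5C and loaded with Fluo-8 calcium dye for 40 to 90 min at room temperature. After a 10 s baseline, compound was added and calcium influx was read kinetically for 3 min (ex 480/em 520 nm).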
RORg inh – blocks mouse ROR gamma transcriptional activity | Drosophila S2 Gal4-RORgamma UAS-luciferase reporter, 20 h | Potency, µM (doses to about 53.6 µM), most hits filed as inhibitors | 5.4% of 310,000 active; also: nearly all actives have a fitted effect of over 60% in size
Target sequence (P51450 whole entry, looked up, the tested form may be a part): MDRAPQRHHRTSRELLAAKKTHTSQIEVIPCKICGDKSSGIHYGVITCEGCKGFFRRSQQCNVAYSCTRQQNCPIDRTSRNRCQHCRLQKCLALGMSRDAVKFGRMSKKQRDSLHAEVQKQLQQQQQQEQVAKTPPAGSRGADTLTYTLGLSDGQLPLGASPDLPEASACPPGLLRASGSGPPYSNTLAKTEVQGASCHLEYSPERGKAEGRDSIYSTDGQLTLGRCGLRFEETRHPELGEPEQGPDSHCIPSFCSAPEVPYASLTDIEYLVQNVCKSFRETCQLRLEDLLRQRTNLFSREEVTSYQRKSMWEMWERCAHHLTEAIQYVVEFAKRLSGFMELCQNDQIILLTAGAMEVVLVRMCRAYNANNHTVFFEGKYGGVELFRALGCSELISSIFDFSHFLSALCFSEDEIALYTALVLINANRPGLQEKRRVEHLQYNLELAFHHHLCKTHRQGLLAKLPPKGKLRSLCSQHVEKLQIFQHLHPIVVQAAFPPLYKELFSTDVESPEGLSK
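Stable Schneider cell line, Gal4 DNA-binding domain fused to ROR gamma, UAS-luciferase. Cmpd 1 hr RT → CuSO4 700 uM final → 20 hr RT → luciferase reagent 10 min → luminescence.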
Of the large screens only hits and unclear results are named; the others gave an inactive call. Unless noted, calls follow the shape of the dose curve; as a rule, active = well fitted curve in the direction sought with a large enough effect; inconclusive = small, poorly fitted or top-dose-only effect, or another doubt; inactive = no such curve, though single readings can be large; an effect the other way counts as inactive or inconclusive.

COc1ccc(CC(=O)NNC(=O)COc2ccc(C)cc2)cc1S(=O)(=O)N1CCOCC1	none (no result: Gal4-VP16 FLuc, RORg inh)
CCn1c2ccccc2c2cc(NC(=O)c3cc(OC)c(OC)c(OC)c3)ccc21	none
Cc1cc(CC(C)C)n(-c2nc3ccccc3c(=O)n2OCC(N)=O)n1	Gal4-VP16 FLuc 5.62µM, RORg inh 2.24µM
CCCSc1nnc(Sc2nnnn2-c2ccccc2)s1	RORg inh 1.6µM
Cc1ccnc(N(C(=O)Nc2ccccc2)C2=NCC(C)(C)S2)c1	Gal4-VP16 FLuc inconclusive, RORg inh 11.2µM
CC1(C)CC(=O)C(C=Nc2ccc(N)cc2)=C(O)C1	Gal4-VP16 FLuc inconclusive, uPA surface inh inconclusive
Cn1cc(S(=O)(=O)Oc2ccccc2)c(=O)n(C)c1=O	none
CCn1ccnc1CN1CCCC(C(=O)c2ccc3cc(OC)ccc3c2)C1 (stereo unspecified)	Gal4-VP16 FLuc 1.6µM, RORg inh 0.022µM
Cc1csc(NC(=O)CSc2nnc(-c3ccccc3)o2)n1	RORg inh inconclusive
O=C(O)CS(=O)CC(=O)Nc1cccc(C(F)(F)F)c1 (stereo unspecified)	none
Oc1ccc(Br)cc1-c1cc(-c2ccccc2F)[nH]n1	Gal4-VP16 FLuc 3.5µM, RORg inh 1.8µM
O=C(N/N=C1\CCSc2ccc(F)cc21)c1cccnc1	none
COc1cc(C(=O)N2CCN(c3ccc(C)cc3C)CC2)cc(OC)c1OC	uPA surface inh 3.2µM
CCOc1cc(N2CCOCC2)c(OCC)cc1NC(=O)Cc1ccccc1OC	Gal4-VP16 FLuc 22µM
Cc1ccccc1OCc1n(CC(=O)OC2CC(C)CCC2C(C)C)c2ccccc2[n+]1C (stereo unspecified)	Gal4-VP16 FLuc 18µM, uPA surface inh inconclusive, RORg inh inconclusive
O=C(CNC(=O)c1nc[nH]c1C(=O)NCc1ccccc1)OCc1ccccc1	Gal4-VP16 FLuc inconclusive, TRPV1 PAM inconclusive, RORg inh 11µM
COc1ccc(-n2c(SCC(=O)NCc3ccco3)nc3c([nH]c4ccccc43)c2=O)cc1	TRPV1 PAM inconclusive
COc1ccc(C)cc1NC(=O)CNC(c1ccccc1)c1ccccc1	TRPV1 ag inconclusive
CC(C)C[C@H](NC(=O)c1nc[nH]c1C(=O)N[C@@H](CCCCNC(=O)OC(C)(C)C)C(=O)OC(C)(C)C)C(=O)OC(C)(C)C	Gal4-VP16 FLuc 11µM, uPA surface inh inconclusive, TRPV1 PAM inconclusive, RORg inh 5µM
CCOC(=O)Cc1csc(NC(=O)CSc2nnc(-c3ccc(C)cc3)o2)n1	Gal4-VP16 FLuc inconclusive, RORg inh 11µM (no result: uPA surface inh)
[O-]/C(=C(\C(=S)Nc1cccc2ccccc12)[n+]1ccccc1)c1ccc(OC(F)F)cc1	none
CNC(=O)c1[nH]cnc1C(=O)N[C@@H](Cc1ccccc1)C(=O)OC(C)(C)C	Gal4-VP16 FLuc inconclusive, TRPV1 ag inconclusive, RORg inh 7.9µM
O=C(/C=C/c1ccco1)NC(=S)Nc1nc(-c2ccc3ccccc3c2)cs1	Gal4-VP16 FLuc inconclusive, RORg inh 7.9µM
CCc1ccc2c(c1)C1(NN=C(c3cccc4ccccc34)S1)C(=O)N2 (stereo unspecified)	Gal4-VP16 FLuc 2.8µM, RORg inh 2.8µM (no result: uPA surface inh)
NCC(=O)N[C@@H](CCCN=C(N)N)C(=O)NCC(=O)N[C@@H](CC(=O)O)C(=O)N[C@@H](CC(N)=O)C(=O)N1CC[C@@H](C(=O)O)C1	none (no result: TRPV1 ag, uPA surface inh, TRPV1 PAM)
O=C1c2ccccc2C(=O)N1c1nccs1	none (no result: Gal4-VP16 FLuc, TRPV1 ag, TRPV1 PAM, RORg inh)
Cc1noc(-c2ccc(Cl)cc2)c1C(=O)O/N=C(\N)c1ccc(C(C)(C)C)cc1	Gal4-VP16 FLuc 7.94µM, TRPV1 ag inconclusive, RORg inh 7.08µM
O=C(O)c1ccc(-c2ncc[nH]2)cc1	RORg inh inconclusive
CCCN1CCC(=O)N(C(CSc2ccc(OC)cc2)c2ccccc2)CC1 (stereo unspecified)	none (no result: TRPV1 ag, uPA surface inh, TRPV1 PAM)
Cc1nn(CCC(N)=S)c2nc(-c3cccs3)cc(C(F)(F)F)c12	Gal4-VP16 FLuc 6.3µM, TRPV1 ag inconclusive, RORg inh 7.1µM
CCNc1ncc2nc(CCc3ccccc3)c(=O)n(C3CC3)c2n1	none (no result: TRPV1 ag, uPA surface inh, TRPV1 PAM)
O=C(CNC(=O)c1ccccc1Br)N/N=C\c1cc([N+](=O)[O-])cc(Br)c1O	Gal4-VP16 FLuc 7.9µM, RORg inh 11µM
C[C@@H](c1ccccc1)N1C(=O)[C@H]2[C@H]3[C@H](O)[C@H](O)C/C(=N/OCc4ccccc4)[C@@H]3CC[C@@H]2C1=O	none (no result: TRPV1 ag, uPA surface inh, TRPV1 PAM)
Oc1ccc(/C=N/n2cc(-c3ccccc3)[nH]c2=S)cc1	RORg inh 7.9µM
Cc1ccc(S(=O)(=O)N2CCN(C(=O)CCn3cncn3)CC2)cc1C	TRPV1 PAM inconclusive
CC1CC=CC2C1C(=O)N(Cc1ccccc1)C2c1ccc(/C=C/c2ccccc2)cc1F (stereo unspecified)	none (no result: TRPV1 ag, uPA surface inh, TRPV1 PAM)
Cc1ccc(-n2c(Cl)c(Cl)nc(Cl)c2=O)cc1	Gal4-VP16 FLuc 5.01µM, RORg inh 2.82µM
NNC(=O)c1cccc(COc2cccc(Br)c2)c1	Gal4-VP16 FLuc inconclusive, RORg inh 13µM
CC(C)(C)OC(=O)C[C@H]1C/C=C\C[C@@H](CC(=O)N(CCO)Cc2ccccc2)C(=O)NC[C@@H](c2ccccc2)OC1=O	none (no result: Gal4-VP16 FLuc, TRPV1 ag, TRPV1 PAM, RORg inh)
Cn1cccc1/C=N/NC(=O)c1cccc(OC(F)(F)C(F)F)c1	Gal4-VP16 FLuc inconclusive, TRPV1 ag inconclusive, RORg inh 10µM
CC(c1ccncn1)N(C)Cc1nc(Cc2ccccc2F)no1 (stereo unspecified)	none
CC(C)CC(=O)Nc1ccc(-c2nc3ccccc3c(=O)[nH]2)cc1	none
CCCCn1c(SCc2ccc(C(=O)OC)o2)nc2cc(S(N)(=O)=O)ccc21	Gal4-VP16 FLuc 10µM
O=C1CC(SCc2nc3ccccc3[nH]2)C(=O)N1c1cccc(Cl)c1 (stereo unspecified)	Gal4-VP16 FLuc 12.6µM, RORg inh 10µM
CCOC(=O)C1=CC(OC(CC)CC)C(NC(C)=O)C(N)C1 (stereo unspecified)	none (no result: TRPV1 ag, uPA surface inh, TRPV1 PAM)
COc1cccc(CNn2cnnc2)c1OCc1ccc(F)cc1	none
COc1cccc(CC(=O)Nc2nc3ccccc3[nH]2)c1	RORg inh inconclusive
CC(C)C(=O)Nc1ccc(NC(=S)NC(=O)c2ccc([N+](=O)[O-])cc2)cc1	RORg inh 10µM (no result: uPA surface inh)
Cc1c(Cl)cccc1NC(=S)N1CCCN(Cc2ccc(F)cc2)C1	Gal4-VP16 FLuc inconclusive, RORg inh 15.8µM
Cc1ccccc1C(=O)NC1CCN(C(=O)N(c2ccccc2)c2ccccc2)CC1	RORg inh 11µM
CC(C)(C)OC(=O)N[C@@H](Cc1c[nH]c2ccccc12)C(=O)O	none (no result: TRPV1 ag, uPA surface inh, TRPV1 PAM)
O=C(NNc1nc(-c2ccc(F)cc2)cs1)c1ccccc1	Gal4-VP16 FLuc inconclusive, RORg inh 5µM
COc1cccc(NC(=O)Nc2ccc(CC(=O)O)cc2)c1	Gal4-VP16 FLuc 20µM, RORg inh inconclusive
Cc1c(NC(=S)N/N=C/C=C/c2ccccc2)c(=O)n(-c2ccccc2)n1C	Gal4-VP16 FLuc 0.79µM, RORg inh 0.32µM
Cc1cccc(-c2noc(CCC(=O)Nc3ccc(C(N)=O)cc3)n2)c1	TRPV1 ag 80.8
